# The sample as a whole holds a higher share of hits than the screen did.
# KDM5B inhibitor = blocks human KDM5B histone demethylase activity; Potency, µM (doses to about 57.7 µM), actives largely listed as inhibitors; Q9UGL1; KDM5B demethylase, FDH-coupled NADH fluorescence (FDH is formaldehyde dehydrogenase); AID 1347165; 220,000 compounds, 2.6% hits; active means well fitted inhibition curve with a large enough effect; further: nearly all actives have a fitted effect of over 70% in size
#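 Measured: NADH fluorescence change, 30 min, RT. System: KDM5BΔAP 200 nM final, H3K4me3 peptide, α-KG, Fe(II), ascorbate, NAD⁺ plus FDH, pH 7.5 HEPES. Compounds: titrated, 10 min pre-incubation with enzyme.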
# Numbers stand for hits; i = inactive; [ ] = remark or other dose.
SMILES,KDM5B inhibitor
CC(=O)Nc1ccc(NC(=O)C(C)On2nnc3ccc(Cl)cc32)cc1 (stereo unspecified),i
COc1ccc(C(=O)C(C)Cl)cc1 (stereo unspecified),i
O=C1CC(C(=O)Nc2ccc(Br)cc2)c2ccc(F)cc2N1 (stereo unspecified),i
COc1cccc(NC(=O)/C=N/O)c1,i
COc1cccc(C(C)N(C)Cc2nc(COc3ccccc3)no2)c1 (stereo unspecified),i
CCN(CCn1cccn1)C(=O)c1ccc2nc(-c3ccc(F)cc3)cn2c1,25.1µM
COc1ccc(C(NC(=O)c2cccc(OC(F)F)c2)C2CC(O)C2)cn1 (stereo unspecified),i
CCN(Cc1cccc(F)c1)C(=O)Cn1nnn(-c2cccs2)c1=O,i
CCn1ncc(CN2CCCCCNC(=O)CC2c2ccccc2)c1C (stereo unspecified),i
COCCNc1ccc2nnc(C)n2n1,i
CNC(=O)c1cc2cccnn2n1,32µM
COC(=O)CNC(=O)N1CCc2c(nc3cc(-c4ccccc4Cl)[nH]n3c2=O)C1,22µM
Cc1cccc(Nc2ncnc3sccc23)c1C,i
COc1ccc(OCC2(C)COc3ccc(C(=O)Nc4ccc(OC)nc4)cc3N2)cc1 (stereo unspecified),40µM
CC(C)(C)c1ccnc(N[C@H]2CO[C@H]3[C@@H]2OC[C@@H]3NC(=O)c2ccco2)n1,i
O=C(CCc1ccnc(N2CCOCC2)c1)NCCN1CCc2ccccc2C1,25µM
CC(=O)c1c(C)nn(CC(=O)NC2CC(c3nnc(CN(C)C)n3C)C2)c1C (stereo unspecified),i
COc1ccc(C(=O)N2CCCC(n3cc(-c4nc(C(C)C)no4)nn3)C2)cc1F (stereo unspecified),i
Cc1cc(C(=O)N2CCC3(CC2)CC(CC(=O)NCc2ccccc2)CCO3)n[nH]1 (stereo unspecified),i
CCCNC(=O)COc1cc(C)c2c(C)nn(-c3ccc(CC)cc3)c2n1,i
CCOC(=O)c1[nH]c(C)c(CCC(=O)N2CCN(c3cccc(OC)c3)CC2)c1C,i
Cc1ccc(-c2cn3c(n2)N(C(=O)c2sc(C)nc2C)CCC3)cc1,i
COc1ccccc1CCNC(=O)c1sc(NC(C)C)nc1C,i
CC(/C=N/NC(=O)C1CC1c1ccc(C(C)(C)C)cc1)c1ccccc1 (stereo unspecified),i
Cc1ccc(-n2nc(-c3c(C)nc4scc(CC(=O)Nc5ccc(F)cc5)n4c3=O)cc2C)cc1,28.2µM
SMILES,KDM5B inhibitor
O=C1NC2(C(=O)Nc3cccc(Cl)c3)CCC(=O)N2c2ccccc21 (stereo unspecified),i
COCc1nc2nccc(-c3ccc4c(c3)CC(C)O4)n2n1 (stereo unspecified),28µM
O=C(c1csc(-c2ccsc2)n1)N1CCCC1c1ccccc1 (stereo unspecified),i
Cc1ccc(C(=O)NCCn2cccc2-c2nc(-c3ccccc3)no2)cc1F,i
Cc1nc2nc(C(F)(F)F)[nH]n2c(=O)c1Cc1ccc(Br)cc1,i
NC(=O)[C@@H]1CN(C(=O)COc2ccccc2)C[C@H]1COc1ccccc1,i
Cc1ccc(CN2CC3(Cc4ccccc4NC3=O)C2)cc1,i
COc1ccc(-c2ccnc(-c3nnc(C)n3Cc3ccccc3)c2)cc1OC,35µM
O=CNc1ccc(O)cc1,i
CN(CCOC(=O)/C=C/c1ccccc1)Cc1ccccc1,i
CCCCc1nc(C)cc(NCCn2ccc3[nH]c(=O)c(C#N)cc3c2=O)n1,i
O=C(NCc1ccnc2[nH]ccc12)c1cccc(Br)c1,31.6µM
O=C(O)CCC1CCN(c2cc(NC3CC3)ncn2)CC1,i
Cc1ccc(C)c(S(=O)(=O)Nc2ccc3oc(C)nc3c2)c1,i
O=C(Nc1ccc(S(=O)(=O)N(Cc2ccccc2)c2ccccc2)cc1)c1ccc(F)cc1,i[11.5 µM]
O=C(Cn1nnc(-c2ccc(F)cc2)n1)N1CCOCC1,i
CCCC(=O)N1CCC(N2C(=O)C3(CCCCC3)C2c2ccncc2)CC1 (stereo unspecified),i
Cc1ccc(C(=O)N(Cc2ccccn2)C2CC2)s1,i
COC(=O)CCSc1nnc(-c2nn(Cc3ccccc3)c(=O)c3ccccc23)o1,i
O=C(Cc1csc(-c2ccc(F)cc2)n1)Nc1ccnn1Cc1ccc(Cl)cc1,i
CC(C)(C)C1CCc2onc(C(=O)N3CCCC3)c2C1 (stereo unspecified),i
O=C(NC1CCCC1)c1ccc(C(F)(F)F)cn1,i
CC/C=C(/C)C(=O)N1CCC(C(=O)O)CC1,i
Cc1oc(-c2ccccc2)nc1CC(=O)N1CCOCC1(C)C,i
CCOC(=O)C(N)c1c(C)cc(C)cc1C (stereo unspecified),i
SMILES,KDM5B inhibitor
Cc1ccc(-c2ccc3c(n2)CN(C)C(=O)CO3)cc1,i
CC1(C(=O)N2CCCC2)CCCc2cnc(Nc3cccnc3)nc21 (stereo unspecified),i
COc1ccc2[nH]c(=O)c(CCC(=O)NCCCN3CCCC(C)C3)cc2c1 (stereo unspecified),32µM
CCc1nc2nccc(-c3ccc(OC)cc3)n2n1,22µM
Cc1nc(N2CCCC2)ncc1-c1cc(=O)[nH]c(N2CCc3ccccc3C2)n1,i
CC(OC(=O)c1ccc(CCNS(C)(=O)=O)cc1)C(=O)N(C)C1CCCCC1 (stereo unspecified),i
Cc1cccc(NC(=O)Cn2c(N(C)Cc3ccccc3)nc(C)cc2=O)c1,i
OC[C@]12CCCN[C@@H]1CCN(Cc1cccc(-c3ccccn3)c1)C2,i
CC(NC(=O)COc1ccccc1C#N)C12CC3CC(CC(C3)C1)C2 (stereo unspecified),i
CSc1ccc(CNC(=O)CCc2conc2-c2cccc(C)c2)cc1,i
COc1ccc(C(=O)N2CCn3nc(C(O)CS(C)(=O)=O)cc3C2)cn1 (stereo unspecified),i
Nc1nc(COC(=O)c2ccc(O)cc2)nc2ccccc12,i
Cc1nn2c(c1-c1ccccc1[S+](C)(=O)[O-])N(C(=O)c1cccc(O)c1)CCC2,i
CC(=O)c1cccc(Nc2nc3ccccc3nc2NS(=O)(=O)c2cc(C)ccc2C)c1,i
O=C(c1ccoc1)N1CCCn2cc(-c3ccccc3)nc21,i
O=C(CCC1CCCC1)NCc1nnc2cc(-c3nc(C4CC4)no3)ccn12,11µM
O=C(NC1CCCC1)c1noc(-c2ccc[nH]c2=O)n1,i
CNc1cc(C)nc2c(-c3ccc(OC)c(OC)c3)c(C)nn12,i
CN(C)C(=O)COc1ccc(NC(=O)c2nn(C)c(=O)c3ccccc23)cc1,i
CC1(C(=O)NC2CC2)CCc2cnc(Nc3ccccc3)nc21 (stereo unspecified),i
Cc1c(-c2ccccc2F)[nH]c2ccc(CNC(=O)C3CCNC3)cc12 (stereo unspecified),28.2µM
CN(C)C(=O)c1ccc2oc(CN3CCN(C(=O)Nc4ccccc4Cl)CC3)nc2c1,i
CCCCNC(=O)c1nnn2cc(-c3ccc(Cl)cc3)[nH]c(=O)c12,8.9µM
CC1(C(=O)NC2CC2)CCCc2cnc(Nc3cccnc3)nc21 (stereo unspecified),i
Cn1c(=O)c2c(nc(SCc3ccccc3)n2Cc2ccccc2)n(C)c1=O,i
SMILES,KDM5B inhibitor
CCC(C)NC(=O)CCc1c(C)nc2c(c(C)nn2-c2ccc(C)cc2)c1C (stereo unspecified),i
COC1CN(c2cccc(F)c2)C12CCN(C(=O)c1sc(C)nc1C)CC2 (stereo unspecified),i
Cc1ccc(C(=O)N2CCCn3cc(-c4cccc(C#N)c4)nc32)cn1,28µM
O=C(CSc1nc(-c2ccccc2)cc(=O)[nH]1)Nc1oncc1-c1ccc(F)cc1,i
CCn1cc([N+](=O)[O-])c(C(=O)NCc2ccc3c(c2)OCO3)n1,i
O=C(CSc1nnc(-c2cccnc2)n1-c1ccccc1)Nc1ccc(Cl)cn1,i
CC(=O)N1CCCC(C(=O)NCCc2csc(-c3ccncc3)n2)C1 (stereo unspecified),22µM
COc1cc(/C=C(/C#N)C(=O)C(C)(C)C)ccc1OCc1ccc(Cl)cc1,i
Clc1ccc(CNc2ncncc2-c2nc(-c3ccccc3)no2)cc1,i

# Screening data from PubChem.
